Screening data as filed in PubChem.
Anthrax LF inh2: Bacillus anthracis LF protease inhibitors, primary screen, biochemical, multiplex microsphere, MLPCN library | Lethal factor (Bacillus anthracis), P15917 | multiplex microsphere protease cleavage assay | inhibition, % at 10 µM | 360,000 compounds, 0.12% hits | AID 588501, 2011
Target sequence (P15917 whole entry, looked up): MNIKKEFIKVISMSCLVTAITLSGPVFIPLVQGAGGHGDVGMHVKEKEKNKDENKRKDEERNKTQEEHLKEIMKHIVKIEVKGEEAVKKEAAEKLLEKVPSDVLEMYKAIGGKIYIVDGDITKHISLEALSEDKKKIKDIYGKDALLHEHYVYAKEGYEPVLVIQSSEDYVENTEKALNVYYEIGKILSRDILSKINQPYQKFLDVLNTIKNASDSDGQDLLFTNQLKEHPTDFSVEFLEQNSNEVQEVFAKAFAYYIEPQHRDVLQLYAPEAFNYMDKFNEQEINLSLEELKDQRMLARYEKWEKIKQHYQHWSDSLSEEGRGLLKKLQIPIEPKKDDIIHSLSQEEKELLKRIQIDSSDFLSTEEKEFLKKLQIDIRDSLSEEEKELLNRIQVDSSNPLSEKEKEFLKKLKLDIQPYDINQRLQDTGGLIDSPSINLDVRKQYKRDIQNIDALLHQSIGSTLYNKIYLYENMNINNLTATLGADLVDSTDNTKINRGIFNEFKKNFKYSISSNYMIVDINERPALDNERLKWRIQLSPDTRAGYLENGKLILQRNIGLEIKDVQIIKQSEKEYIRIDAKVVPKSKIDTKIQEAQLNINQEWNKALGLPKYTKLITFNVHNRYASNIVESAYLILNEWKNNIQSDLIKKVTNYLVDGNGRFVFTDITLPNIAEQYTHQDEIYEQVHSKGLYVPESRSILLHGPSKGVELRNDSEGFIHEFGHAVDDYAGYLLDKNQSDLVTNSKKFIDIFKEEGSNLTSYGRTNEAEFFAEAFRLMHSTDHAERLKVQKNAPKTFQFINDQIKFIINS
Vc quorum ag-1: inducers of Vibrio cholerae quorum light production without autoinducers, primary screen, BH1578 luxS cqsA deficient, single point; AID 588436, 2011; 350,000 compounds, 0.16% hits; V. cholerae BH1578 lux reporter, luminescence, 6 h; activation, % at 18.7 µM; in the data active means activation mostly above about 9.7%, no sharp cut-off; inconclusive means no clear call, values can overlap the other calls; inactive means mostly below about 3.7%
Autofluor counter: counter-screen for toxin protease inhibitors: compound fluorescence; compound autofluorescence counterscreen, microsphere flow cytometry; hits give high values; fluorescence intensity (test concentration not listed); 360,000 compounds, 3.1% hits; AID 624483; in the data active means fluorescence intensity above about 16000; inconclusive means no clear call, values can overlap the other calls
BJeLR lethal: MLPCN primary cell-based screen for lethality selective to Ras in HRASV12 cells; BJeLR (HRASV12) viability, CellTiter-Glo ATP luminescence, 48 h; inhibition, % (test concentration not listed); 300,000 compounds, 0.17% hits; AID 1554, 2009; in the data active means inhibition above about 50%; inconclusive means no clear call, values can overlap the other calls
BoNT F protease: BoNT/F light chain protease inhibitors, primary screen, biochemical, flow cytometry, MLPCN library. 360,000 compounds, 0.22% hits. Multiplex microsphere protease cleavage assay. inhibition, % at 10 µM. Botulinum neurotoxin type F light chain protease (Clostridium botulinum); in the data active means inhibition above about 35%, passing the limit was not always enough; inconclusive means no clear call, values can overlap the other calls
BoNT-A LC inh2: BoNT/A light chain protease inhibitors, primary screen, biochemical, flow cytometry, MLPCN library. multiplex microsphere protease substrate cleavage. inhibition, % at 10 µM. 360,000 compounds, 0.17% hits
Vc quorum ag-2: V. cholerae lux activation without autoinducers – BH1578 luxS cqsA deficient, cherry-pick, plate reader, dose response | activation, % at 50 µM | V. cholerae BH1578 lux reporter, luminescence, 6 h | AID 602243, 2012 | shares compounds with Vc quorum ag-1 | 620 tested, under 10 active; call rule not given here
HeLa 24h tox: HeLa cell cytotoxicity, dose response, cytotoxicity control, 24 h, dry powder; shares compounds with Vc quorum ag-1; HeLa viability, CellTiter-Glo ATP luminescence; activity change, negative = cytotoxicity, % at 35 µM; 25 tested, under 10 active; AID 624140, 2012;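 active means signal drop with fitted half-maximal concentration at or below twice the highest valid dose; inconclusive means flat curve with 30 to 70% loss, or poor fit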
Of the large screens only hits and unclear results are named; the others gave an inactive call (follow-up assays come after a bar, where shown). Shown are actives, neighbours in structure and some others; about 3.7% of the full set was active somewhere. Unless noted, no stated cut-off is given here; in the data, active means inhibition above about 30%; inconclusive means no clear call, values can overlap the other calls; inactive means below that.

Cc1ccc(NC(=O)CCc2ccc(S(=O)(=O)NC3CCCCC3)cc2)cc1	none
O=c1[nH]c(CO)nc2c1oc1ccccc12	none
Cc1nn(-c2ccccc2)c(C)c1NC(=O)COC(=O)c1cc(Br)ccc1O	Autofluor counter inconclusive | Vc quorum ag-2 inactive
Cc1ccc2nc(NCCc3ccccc3)c3nncn3c2c1	Vc quorum ag-1 111.2 | Vc quorum ag-2 inactive
COc1ccc(CNC(=O)c2cc(-n3cnnc3)ccc2Cl)cc1	Vc quorum ag-1 25 | Vc quorum ag-2 inactive
O=C(Oc1ccc2ccc(OC(=O)N3CCOCC3)cc2c1)N1CCOCC1	Vc quorum ag-1 17 | Vc quorum ag-2 inactive
COCCn1c(SCC(N)=O)nnc1-c1c[nH]c2ccccc12	none
CCC(NC(=O)Nc1nccs1)(C(F)(F)F)C(F)(F)F	Vc quorum ag-1 17 | Vc quorum ag-2 inactive
CC(C)(C)Cc1nc(-c2ccccn2)no1	none | Vc quorum ag-2 inactive
COc1ccc2[nH]c(=O)c(CN(C(=O)c3cccnc3)c3ccc(C)cc3)cc2c1	none | Vc quorum ag-2 inactive
O=C(COc1ccccc1)NC1CCCN(Cc2ccccc2)C1 (configuration not stated)	none (no result: Anthrax LF inh2, Vc quorum ag-1, Autofluor counter, BJeLR lethal, BoNT F protease, BoNT-A LC inh2) | HeLa 24h tox inactive
CCC(C)n1c(SCC(=O)N(CC)c2c(N)n(Cc3ccccc3)c(=O)[nH]c2=O)nc2ccccc2c1=O (configuration not stated)	none (no result: BJeLR lethal)
N#Cc1nc(Cc2cccc3ccccc23)oc1NCCCN1CCOCC1	none
COc1ccc(S(=O)(=O)N2CCCC(C(=O)NCc3ccncc3)C2)cc1 (configuration not stated)	Vc quorum ag-1 32 | Vc quorum ag-2 inactive
CC(=O)Nc1ccc(S(=O)(=O)NCCC(=O)OCC(=O)c2cc(C)ccc2C)cc1	none (no result: BJeLR lethal) | Vc quorum ag-2 inactive
Cc1nc(=O)c(-c2ccccc2)c(C)n1CCCCCC(=O)O	Vc quorum ag-1 16.7 | Vc quorum ag-2 inactive
COc1ccccc1-c1cccc([C@@H]2C[C@H]3[C@H](CON3C)CN2C(C)=O)c1	none (no result: BJeLR lethal)
CCCn1nnnc1NCc1ccc(N2CCCC2)cc1	Vc quorum ag-1 active, Autofluor counter 17311 | HeLa 24h tox inactive
CCCC(=O)N1CCCC1(C)C(=O)NCc1ccc(SC)cc1 (configuration not stated)	none (no result: BJeLR lethal)
O=[N+]([O-])c1ccc(S(=O)(=O)NCC(c2cccnc2)N2CCc3ccccc32)cc1 (configuration not stated)	none | Vc quorum ag-2 inactive
Cc1nnc(NC(=O)CSc2nnc(C(C)NC(=O)c3ccccc3F)n2C)s1 (configuration not stated)	none
C=CCn1c(NCc2ccccc2)nc2ccccc21	Vc quorum ag-1 16.7 | Vc quorum ag-2 inactive
O=C(COC(=O)CNC(=O)c1ccco1)NCCN1C(=O)CSC1=O	none | Vc quorum ag-2 inactive
COC(=O)c1cccc(NC(=O)Cn2cnc3ccccc3c2=O)c1	none
COc1cc(NC(=O)Cc2cccs2)ccc1-n1cnnn1	none | Vc quorum ag-2 inactive
CCCCn1nnnc1NCc1ccc(N2CCCC2)cc1	Vc quorum ag-1 829 | Vc quorum ag-2 inactive
CCCCNC(=O)COC(=O)c1ccc(N(C)C)cc1	Vc quorum ag-1 170.1 | Vc quorum ag-2 inactive
CCCCn1c(N)c(N(CCC(C)C)C(=O)c2c(CC)noc2C)c(=O)[nH]c1=O	none (no result: BJeLR lethal)
Brc1ccc(C2=Nn3c(nnc3-c3n[nH]c4c3CCC4)SC2)cc1	Vc quorum ag-1 25 | Vc quorum ag-2 inactive
O=C(Nc1cccc(Cl)c1N1CCCC1)c1ccc([N+](=O)[O-])o1	none (no result: BJeLR lethal)
O=C(COC(=O)/C=C/c1cccc(F)c1)NC1CCCC1	none (no result: BJeLR lethal) | Vc quorum ag-2 inactive
COc1cc(C2N(c3ccccn3)C(=O)C3CCCN32)cc(OC)c1OC (configuration not stated)	Vc quorum ag-1 26 | Vc quorum ag-2 inactive
CCc1ccccc1NC(=O)C1CC(c2ccc(F)cc2)=NO1 (configuration not stated)	none
COc1ccc(N2CCN(CC(=O)Nc3c(C)cc(C)cc3C)CC2)cc1	Autofluor counter 17139 | Vc quorum ag-2 inactive
O=C(CCNC(=O)c1ccc(Cl)cc1)NCC(c1ccco1)N1CCCCC1 (configuration not stated)	none | Vc quorum ag-2 inactive
O=C(OCc1cn([C@H]2CN(C(=O)C3CCCCC3)[C@@H](c3ccccc3)C[C@@H]2O)nn1)c1ccccc1	none (no result: BJeLR lethal)
O=c1c2ccccc2nnn1CSc1nnc2ccccn12	Vc quorum ag-1 40.0 | Vc quorum ag-2 inactive
O=C(NCc1ccccc1F)C(=O)NCC1CCCN1S(=O)(=O)c1ccccc1 (configuration not stated)	none | Vc quorum ag-2 inactive
Cc1ccc(-c2nc3n(n2)Cc2ccccc2-3)cc1	none
CC(=O)c1ccc(NC(=O)COc2ccccc2C(=O)Nc2ccccc2)cc1	Vc quorum ag-1 140.3 | Vc quorum ag-2 inactive
N#CCCn1cc(C(=O)CN2C(=O)NC3(CCc4ccccc43)C2=O)c2ccccc21 (configuration not stated)	none (no result: BJeLR lethal)
COc1ccc(C(C)(O)c2nc(-c3ccc(N(C)C)cc3)cs2)cc1 (configuration not stated)	none (no result: BJeLR lethal)
COc1ccccc1NC(=O)COc1ccc2c(c1)OCO2	Vc quorum ag-1 105, Autofluor counter inconclusive | Vc quorum ag-2 inactive
COc1ccc(CCNC(=O)c2ccc(Cl)cc2Cl)cc1	Vc quorum ag-1 28 | Vc quorum ag-2 inactive
CC1(C(=O)N2CCN(c3ccc([N+](=O)[O-])cc3)CC2)CC1(Cl)Cl (configuration not stated)	none | Vc quorum ag-2 inactive
CCCC(=O)N1CCN(c2nc3ccccc3s2)CC1	none
CCOC(=O)C1=C(N)OC2=C(C(=O)CCC2)C1c1cccnc1 (configuration not stated)	none
CCN1CCC(O)(/C=C/c2ccc(C(C)C)cc2)C(C(=O)/C=C/c2ccc(C(C)C)cc2)C1 (configuration not stated)	none (no result: BJeLR lethal)
C[C@H]1CN([C@@H](C)CO)C(=O)c2cccc(NC(=O)C3CC3)c2O[C@H]1CN(C)S(=O)(=O)c1cccs1	none (no result: BJeLR lethal) | Vc quorum ag-2 inactive
CN(C1CCCCC1)S(=O)(=O)CCNC(=O)c1ccccc1	none | Vc quorum ag-2 inactive
O=C(CCc1nc(-c2ccccc2)no1)N1CCCC1	Vc quorum ag-1 313 | Vc quorum ag-2 inactive
COc1ccc2[nH]c(=O)c(CN(C(=O)c3cccnc3)c3cccc(C)c3)cc2c1	none
CC(C)Oc1ccc(C(=O)Nc2cc(S(=O)(=O)N3CCOCC3)ccc2N2CCOCC2)cc1	none (no result: BJeLR lethal) | Vc quorum ag-2 inactive
